Results reported in paper PMC4336329 (PLoS ONE, 2015).
Out of some 310,000 compounds screened, about 14,000 (4.5%) showed an effect of 50% or more. Effects have a minus sign here. The entries come from a sample that favours strong results as a whole.

What follows are compounds tested against human ether-à-go-go-related gene (hERG) potassium channel (human, UniProt Q12809) (assay: primary screen, population patch clamp on CHO cells stably expressing hERG; higher = less effect of the substance).
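Also: peak tail current of the secondary pulse compared with the same well before compound.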

human ether-à-go-go-related gene (hERG) potassium channel, sequence (Q12809 whole entry, looked up): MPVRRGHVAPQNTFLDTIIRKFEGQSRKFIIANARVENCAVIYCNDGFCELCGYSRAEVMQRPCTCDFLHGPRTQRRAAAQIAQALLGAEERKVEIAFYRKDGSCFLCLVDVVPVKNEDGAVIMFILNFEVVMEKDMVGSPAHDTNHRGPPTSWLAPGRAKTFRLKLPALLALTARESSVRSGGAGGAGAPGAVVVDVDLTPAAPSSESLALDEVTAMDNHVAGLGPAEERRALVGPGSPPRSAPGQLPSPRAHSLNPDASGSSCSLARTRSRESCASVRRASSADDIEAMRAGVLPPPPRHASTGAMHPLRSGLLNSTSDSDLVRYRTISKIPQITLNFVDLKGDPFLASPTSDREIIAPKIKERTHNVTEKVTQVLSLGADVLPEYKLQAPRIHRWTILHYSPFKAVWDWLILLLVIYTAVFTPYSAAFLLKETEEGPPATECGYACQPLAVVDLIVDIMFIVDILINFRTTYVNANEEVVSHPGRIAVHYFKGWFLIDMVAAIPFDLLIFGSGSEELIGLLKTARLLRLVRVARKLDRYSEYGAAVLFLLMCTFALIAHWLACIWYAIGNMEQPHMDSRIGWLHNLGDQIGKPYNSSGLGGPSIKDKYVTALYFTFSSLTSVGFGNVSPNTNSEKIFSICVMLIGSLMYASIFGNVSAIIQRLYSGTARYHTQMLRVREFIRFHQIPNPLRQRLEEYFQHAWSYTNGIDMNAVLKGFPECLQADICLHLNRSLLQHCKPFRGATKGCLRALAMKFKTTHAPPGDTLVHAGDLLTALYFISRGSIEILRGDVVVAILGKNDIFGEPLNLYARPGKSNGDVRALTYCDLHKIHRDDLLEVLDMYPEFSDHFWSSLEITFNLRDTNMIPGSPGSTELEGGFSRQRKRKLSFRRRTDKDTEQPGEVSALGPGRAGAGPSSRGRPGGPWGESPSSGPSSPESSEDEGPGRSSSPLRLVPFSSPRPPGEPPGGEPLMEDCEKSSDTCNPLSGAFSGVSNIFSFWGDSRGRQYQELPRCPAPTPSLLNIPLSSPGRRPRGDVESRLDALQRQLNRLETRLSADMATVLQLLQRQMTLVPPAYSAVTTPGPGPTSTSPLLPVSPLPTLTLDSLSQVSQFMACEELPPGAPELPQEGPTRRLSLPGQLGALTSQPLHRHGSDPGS

Structure (SMILES)	hERG current change (%, negative = inhibition) at 10uM
COc1ccc(CN2CCN(c3ccccn3)CC2)cc1OCc1ccccc1	-67.9%
Cc1ccc(-n2c(SCC(=O)NCc3ccco3)nnc2-c2cccnc2)cc1	-60.8%
Cc1ccc2nccc(C(=O)N3CCCC(N4CCN(c5ccc(F)cc5)CC4)C3)c2c1 (stereo not shown)	-48.5%
CC1CCN(C(=O)c2cc3ccccc3c(=O)o2)CC1	5.74%
Cc1ccccc1NCc1ccc([N+](=O)[O-])s1	-38.8%
O=C(/C=C/c1ccco1)NCC1(c2ccccc2)CCCC1	-4.49%
CCNc1nc(NCC)nc(SCCOC(=O)Nc2ccccc2)n1	-71%
CCCC(=O)Nc1ccc(Cl)c(NC(=O)c2ccc([N+](=O)[O-])cc2Cl)c1	-51.2%
CC1CCCCN1CCCNC(=O)c1nn(C)c2c1CS(=O)(=O)c1ccccc1-2 (stereo not shown)	-8.49%
O=C(Cc1cccs1)Nc1nc(-c2ccc(F)c(F)c2)cs1	19%
Cc1cc(C)n(-c2nc(NCC3CCCO3)c3c4c(sc3n2)COC(C)(C)C4)n1 (stereo not shown)	-20.2%
O=C(CCCN1C(=O)/C(=C/c2ccccc2)SC1=S)Nc1cccc(O)c1	2.17%
Cc1nn(C)c(C)c1NC(=O)/C(C#N)=C\N(C)C	12.6%
O=C(COC(=O)C1CCN(S(=O)(=O)c2cc([N+](=O)[O-])ccc2Cl)CC1)Nc1ncc(Cl)cc1Cl	-57.6%
Cc1ccc(SCc2cc(=O)c3c(=O)n(-c4ccccc4)[nH]c3[nH]2)cc1	7.34%
Cc1nn(CC(=O)N2CCN(S(=O)(=O)c3ccccc3)CC2)c(C)c1[N+](=O)[O-]	-10%
O=C1NCCc2c1[nH]c1ccccc21	-77%
Cc1c(C(=O)NCC(c2ccco2)N2CCCC2)oc2ccc(Cl)cc12 (stereo not shown)	-42.1%
CCN(c1ccc(OC)cc1)S(=O)(=O)N1CCCC(C(=O)NCc2cccc(C)c2)C1 (stereo not shown)	-26.5%
O=C(CSc1ccc2nnc(-c3cccnc3)n2n1)Nc1ccccc1	-17.8%
COc1ccc(S(=O)(=O)NCc2ccccn2)cc1NC(=O)c1ccccc1	8.45%
O=C(CCCc1ccccc1)NCCS(=O)(=O)N1CCN(c2ccc(F)cc2)CC1	-39.3%
Cc1cc(C)nc(N2CCN(c3nnnn3-c3ccccc3)CC2)n1	9.05%
CC(=O)c1cccc(NC(=O)COC(=O)c2ccccc2C)c1	-14.4%
O=c1[nH]c2c(c(=O)[nH]1)CCC2	17.7%
CCOC(=O)[C@H]1[C@H]2COc3cc(OC)ccc3[C@@H]2N2C(=O)c3cc(OC)c(OC)cc3NC(=O)[C@@]12C	-2.44%
CC1(C)CC(=O)c2cc(C(=O)N3CCCC(C)(C)C3)c(=O)n(-c3ccccc3)c2C1	11.5%
COc1ccccc1-c1ccc(SCc2cccc(C)c2)nn1	-26.6%
